# Structures can show the parent of a compound that is named as a salt. ± gives the standard deviation of the averaged measurements.
# How the values were obtained:
# [1] = test system: Saccharomyces cerevisiae BY4741 SeMeCo community; assay: mean cell size (pixel area) (pixels); higher = larger cells; conditions: 10 µM; 24 h; SM minimal medium
# How it was run: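 Mean cell pixel area per well was measured in a four-plasmid fluorescent community of Saccharomyces cerevisiae BY4741, where every plasmid complements one auxotrophy and carries a fluorescent marker. Cells from an overnight preculture at OD600 = 1.0 were diluted to OD600 = 0.3 and dispensed at 70 µl into 384-well plates acoustically predosed with drug to a final 10 µM in SM medium. Incubation lasted 24 h, followed by paraformaldehyde fixation, automated confocal imaging and analysis in Harmony. Reported figures are averaged over 3 replicates. Same SeMeCo high-content imaging drug screen: Selleck FDA-approved drugs at 10 µM, 24 h in SM medium, 384-well plates, 3 replicates.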
# [2] = test system: Saccharomyces cerevisiae BY4741 SeMeCo community; assay: z-score of prototroph abundance vs DMSO median; higher = larger share of this subpopulation than in DMSO controls; conditions: 10 µM; 24 h; SM minimal medium; subpopulation (auxotrophy): Prototroph
# How it was run: (§1)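 Subpopulation abundance was reported as a z-score against the median of vehicle wells. The Saccharomyces cerevisiae BY4741 community, carrying four plasmids that each restored one auxotrophy and encoded a distinct fluorescent protein, was grown 24 h in minimal SM medium in 384-well plates holding library drugs at 10 µM final. Cells were paraformaldehyde-fixed and imaged by automated confocal microscopy, with single-auxotroph fluorescent strains used for thresholds and autofluorescence correction.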
# [3] = test system: Saccharomyces cerevisiae BY4741 SeMeCo community; assay: z-score of subpopulation abundance vs DMSO median, subpopulation auxotrophic for M; higher = larger share of this subpopulation than in DMSO controls; conditions: 10 µM; 24 h; SM minimal medium; subpopulation (auxotrophy): M
# How it was run: as §1
# [4] = test system: Saccharomyces cerevisiae BY4741 SeMeCo community; assay: z-score of subpopulation abundance vs DMSO median, subpopulation auxotrophic for U; higher = larger share of this subpopulation than in DMSO controls; conditions: 10 µM; 24 h; SM minimal medium; subpopulation (auxotrophy): U
# How it was run: as §1
# [5] = test system: Saccharomyces cerevisiae BY4741 SeMeCo community; assay: z-score of subpopulation abundance vs DMSO median, subpopulation auxotrophic for H; higher = larger share of this subpopulation than in DMSO controls; conditions: 10 µM; 24 h; SM minimal medium; subpopulation (auxotrophy): H
# How it was run: as §1
# [6] = test system: Saccharomyces cerevisiae BY4741 SeMeCo community; assay: z-score of subpopulation abundance vs DMSO median, subpopulation auxotrophic for LU; higher = larger share of this subpopulation than in DMSO controls; conditions: 10 µM; 24 h; SM minimal medium; subpopulation (auxotrophy): LU
# How it was run: as §1
# [7] = test system: Saccharomyces cerevisiae BY4741 SeMeCo community; assay: z-score of subpopulation abundance vs DMSO median, subpopulation auxotrophic for LM; higher = larger share of this subpopulation than in DMSO controls; conditions: 10 µM; 24 h; SM minimal medium; subpopulation (auxotrophy): LM
# How it was run: as §1
# [8] = test system: Saccharomyces cerevisiae BY4741 SeMeCo community; assay: z-score of subpopulation abundance vs DMSO median, subpopulation auxotrophic for HU; higher = larger share of this subpopulation than in DMSO controls; conditions: 10 µM; 24 h; SM minimal medium; subpopulation (auxotrophy): HU
# How it was run: as §1
# [9] = test system: Saccharomyces cerevisiae BY4741 SeMeCo community; assay: z-score of subpopulation abundance vs DMSO median, subpopulation auxotrophic for UM; higher = larger share of this subpopulation than in DMSO controls; conditions: 10 µM; 24 h; SM minimal medium; subpopulation (auxotrophy): UM
# How it was run: as §1
# [10] = test system: Saccharomyces cerevisiae BY4741 SeMeCo community; assay: z-score of subpopulation abundance vs DMSO median, subpopulation auxotrophic for HL; higher = larger share of this subpopulation than in DMSO controls; conditions: 10 µM; 24 h; SM minimal medium; subpopulation (auxotrophy): HL
# How it was run: as §1
# [11] = test system: Saccharomyces cerevisiae BY4741 SeMeCo community; assay: z-score of subpopulation abundance vs DMSO median, subpopulation auxotrophic for HLU; higher = larger share of this subpopulation than in DMSO controls; conditions: 10 µM; 24 h; SM minimal medium; subpopulation (auxotrophy): HLU
# How it was run: as §1
# [12] = test system: Saccharomyces cerevisiae BY4741 SeMeCo community; assay: z-score of subpopulation abundance vs DMSO median, subpopulation auxotrophic for HLM; higher = larger share of this subpopulation than in DMSO controls; conditions: 10 µM; 24 h; SM minimal medium; subpopulation (auxotrophy): HLM
# How it was run: as §1
# [13] = test system: Saccharomyces cerevisiae BY4741 SeMeCo community; assay: z-score of subpopulation abundance vs DMSO median, subpopulation auxotrophic for HUM; higher = larger share of this subpopulation than in DMSO controls; conditions: 10 µM; 24 h; SM minimal medium; subpopulation (auxotrophy): HUM
# How it was run: as §1
# [14] = test system: Saccharomyces cerevisiae BY4741 SeMeCo community; assay: z-score of subpopulation abundance vs DMSO median, subpopulation auxotrophic for LUM; higher = larger share of this subpopulation than in DMSO controls; conditions: 10 µM; 24 h; SM minimal medium; subpopulation (auxotrophy): LUM
# How it was run: as §1
# [15] = test system: Saccharomyces cerevisiae BY4741 SeMeCo community; assay: z-score of subpopulation abundance vs DMSO median, subpopulation auxotrophic for HLUM; higher = larger share of this subpopulation than in DMSO controls; conditions: 10 µM; 24 h; SM minimal medium; subpopulation (auxotrophy): HLUM
# How it was run: as §1
# [16] = test system: Saccharomyces cerevisiae BY4741 SeMeCo community; assay: z-score of subpopulation abundance vs DMSO median, subpopulation auxotrophic for HM; higher = larger share of this subpopulation than in DMSO controls; conditions: 10 µM; 24 h; SM minimal medium; subpopulation (auxotrophy): HM
# How it was run: as §1
# [17] = test system: Saccharomyces cerevisiae BY4741 SeMeCo community; assay: z-score of subpopulation abundance vs DMSO median, subpopulation auxotrophic for L; higher = larger share of this subpopulation than in DMSO controls; conditions: 10 µM; 24 h; SM minimal medium; subpopulation (auxotrophy): L
# How it was run: as §1
SMILES,mean cell size [1],z-score of prototroph abundance [2],z-score of subpopulation abundance [3],z-score of subpopulation abundance [4],z-score of subpopulation abundance [5],z-score of subpopulation abundance [6],z-score of subpopulation abundance [7],z-score of subpopulation abundance [8],z-score of subpopulation abundance [9],z-score of subpopulation abundance [10],z-score of subpopulation abundance [11],z-score of subpopulation abundance [12],z-score of subpopulation abundance [13],z-score of subpopulation abundance [14],z-score of subpopulation abundance [15],z-score of subpopulation abundance [16],z-score of subpopulation abundance [17]
COc1ccc(CNc2nc(N3CCC[C@H]3CO)ncc2C(=O)NCc2ncccn2)cc1Cl [Avanafil],12.5 ± 0.16,-0.15,0.21,0.68,-0.56,-0.03,-0.5,0.11,0.93,-0.55,0.58,-0.87,0.44,-0.38,-0.54,,
Cc1cccc(C)c1NC(=O)C1CCCCN1C (stereo not given) [Mepivacaine],12.2 ± 0.28,-0.01,0.42,0.11,,-0.35,0.4,,0.24,,0.12,-0.7,-0.62,,-0.41,-0.49,
C[C@]12CC[C@@H]3c4ccc(O)cc4CC[C@H]3[C@@H]1CCC2=O [Estrone],12.48 ± 0.098,,-0.44,-0.57,-0.34,0.11,0.03,-0.27,-0.49,,-0.08,-0.39,-0.46,-0.12,-0.85,-0.17,
COc1ccc(-c2nc3cc(C4=NNC(=O)CC4C)ccc3[nH]2)cc1 (stereo not given) [Pimobendan],,-0.89,0.83,,0.76,0.46,1.71,-0.28,-0.05,0.79,1.42,0.33,0.52,,1.6,0.78,
CCN(CC)CCNC(=O)c1cc(Cl)c(N)cc1OC [Metoclopramide HCl],12.4 ± 0.31,0.83,1.12,,-1.04,-1.25,0.33,-0.72,-1.49,,-0.43,-0.58,-1.06,-0.48,-0.49,1.14,
COCCOC(=O)C1=C(C)NC(C)=C(C(=O)OC(C)C)C1c1cccc([N+](=O)[O-])c1 (stereo not given) [Nimodipine],,0.04,-0.26,0.32,-0.5,-0.12,-0.2,0.19,0.69,,-0.01,-0.43,-0.42,0.35,,-0.32,
Cc1cccc(C)c1NC(=O)C1CCCCN1C (stereo not given) [Mepivacaine HCl],12.5 ± 0.31,,-0.34,1.52,-0.77,0.44,-0.76,0.57,2.17,,0.11,0.13,0.36,0.38,0.2,-0.57,
CC[C@@H]([C@H](C)O)n1ncn(-c2ccc(N3CCN(c4ccc(OC[C@@H]5CO[C@@](Cn6cncn6)(c6ccc(F)cc6F)C5)cc4)CC3)cc2)c1=O [Posaconazole],12.34 ± 0.068,-11.6,-1.66,0.25,,3.33,4.46,16.4,10.8,10.8,14.4,14.9,,7.85,12.3,11.5,
CC(=O)OC1CC2(C)C(CC(O)C3C4(C)CCC(O)C(C)C4CCC32C)C1=C(CCC=C(C)C)C(=O)O (stereo not given) [Fusidine],,-1.01,0.14,-1.39,2.59,1.02,2.09,0.13,,2.33,1.57,1.22,0.82,1.09,0.71,1.19,
C#C[C@]1(O)CC[C@H]2[C@@H]3CCc4cc(O)ccc4[C@H]3CC[C@@]21C [Ethinyl Estradiol],12.8 ± 0.2,1.23,0.05,,,-1.41,-0.77,0.01,,,-0.36,-0.72,-0.88,,-1.02,,
CN(C)CCN1C(=O)c2cccc3cc(N)cc(c23)C1=O [Amonafide],12.29 ± 0.1,0.47,0.34,-1.14,0.02,-0.78,,-0.59,-0.24,-0.12,0.2,,-0.09,0.44,-0.08,-0.01,
CCC[S+]([O-])c1ccc2[nH]c(NC(=O)OC)nc2c1 (stereo not given) [Albendazole Oxide],12.4 ± 0.35,0.33,-0.33,0.49,-0.72,-0.51,-0.25,,0.18,-0.18,-0.31,,0.36,-0.65,-1.11,0.14,
CN1CCCN=C1/C=C/c1cccs1 [Pyrantel Pamoate],12.8 ± 0.19,0.2,1.45,0.04,1.26,-0.11,,0.04,-1.25,-0.22,0.47,0.61,,-0.44,,0.03,
CN(C)CCC=C1c2ccccc2CCc2ccccc21 [Amitriptyline HCl],12.3 ± 0.27,0.95,0.09,-0.21,-0.87,,-0.17,-0.28,-0.92,-0.48,-1.03,-1.26,-0.75,-0.91,-0.81,-0.99,-0.56
Cc1c(OCC(F)(F)F)ccnc1C[S@@+]([O-])c1nc2ccccc2[nH]1 [Dexlansoprazole],12.3 ± 0.13,,-0.04,-0.65,1.18,,1.28,-0.32,-0.91,0.7,0.19,-0.96,-0.66,0.16,-0.54,0,0.56

# From the supplement of paper PMC8975748
